Measurements as given in PubChem BioAssay AID1347076 (National Center for Advancing Translational Sciences (NCATS), 2019).
Screen size: about 400,000 compounds; about 13,000 (3.2%) were called active. About 18% were inconclusive and are not listed. Many of the other results were omitted from the sample, so actives are more common in it than they were. Values without a mark were called inactive. Calls come from the whole dose curve; as a rule, active = well fitted cell-killing curve with a large enough effect; inconclusive = small, poorly fitted or top-dose-only effect, or effect the other way; inactive = flat fitted curve, though single readings scatter.

assay: qHTS assay for MDR1-selective chemotherapeutics: Primary screen using the drug-selected MDR subline cells KB-V1; conditions: KB-V1 MDR cells viability, CellTiter-Glo, 72 h; series mostly up to 46.1 µM; activity change, negative = cytotoxicity: at the top concentration; note: nearly all actives have a fitted effect of over 60% in size
In short: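 In this primary screen, KB-V1 cells overexpressing P-gp are incubated with library compounds (lowest to highest concentration) for 72 h at 37 degrees C before a luminescent ATP viability read.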
% is set by controls: 0 for no effect and ±100 for the full control effect; potency is the fitted concentration of half-maximal effect.

Row | SMILES | activity change, negative = cytotoxicity [%] | Potency
1 | O=C(c1cnn2c1NC(=C1CC1)C=C2C(F)F)N1CCc2ccccc2C1 | 7.8 | 
2 | CCC(C(=O)OCC(=O)Nc1ccccc1-c1ccccc1)c1ccccc1 (centres undefined) | -12.5 | 
3 | CC(=O)c1ccc(NC(=O)c2sc3nc4n(c(=O)c3c2C)CCCCC4)cc1 |  | 18.4 µM (active)
4 | O=[N+]([O-])c1ccc(N2CCSCC2)cc1O | 0 | 
5 | CCN(CC)C(=O)CSc1nnc(-c2cccc(OC)c2)o1 |  | 11.6 µM (active)
6 | O=C(CNCCC1=CCCCC1)Nc1ccccc1N1CCCCCC1 |  | 11.6 µM (active)
7 | O=C(c1ccc(S(=O)(=O)c2ccccc2)cc1)N1CCCCCC1 | 1.57 | 
8 | CC(=O)Nc1ccc(NC(=O)CSc2nnnn2-c2ccccc2F)cc1 | -14.2 | 
9 | COc1ccccc1OCC(=O)Nc1ccccc1C(=O)NC1CC1 | -1.47 | 
10 | CSCCC(NC(=O)c1ccccc1)C(=O)N1CCCCCCC1 (centres undefined) | 0.0799 | 
11 | Cc1ccc(SCC(=O)Nc2ccc3c(c2)OCCO3)cc1 | -14.8 | 
12 | C[C@@H]1CN([C@@H](C)CO)C(=O)CCCn2nncc2CO[C@@H]1CN(C)S(=O)(=O)c1ccc(-c2ccccc2)cc1 | 1.41 | 
13 | N#C/C(=C\c1ccc(-c2cccc([N+](=O)[O-])c2)o1)C(=O)NCCN1CCOCC1 | -8.35 | 
14 | COc1cccc(CNCc2c(C(=O)O)n(Cc3ccc(C)cc3)c3cc(C)ccc23)c1OC | -12.2 | 
15 | CCCCn1nnnc1C1(C)CCC(=O)N1Cc1ccc(OC)c(OC)c1 (centres undefined) | -7.85 | 
16 | CCOc1ccccc1NC(=O)Cn1nnc(C(=O)Nc2ccc(C)c(C)c2)c1N | 13 | 
17 | Cc1cccc(-n2c(N)c(C(=O)N3CCN(C)CC3)sc2=S)c1 | -2.49 | 
18 | CCOc1ccc(NC(=O)Nc2cc(C)ccc2OC)cc1 |  | 14.6 µM (active)
19 | Cc1ccc(C(=O)NC2CCN(C(=O)Nc3ccc(F)cc3)CC2)cc1 | 0 | 
20 | CCOC(=O)c1[nH]c(C)c(C(=O)OCC(=O)N2c3ccccc3CC2C)c1C (centres undefined) |  | 2.06 µM (active)
21 | CCc1cccc(CC)c1N1C(=O)CC(Sc2ccccc2N)C1=O (centres undefined) |  | 6.51 µM (active)
22 | COc1ccc(S(=O)(=O)NC(=O)C2(C)CCN2C(=O)c2ccccc2CCc2ccccc2)cc1 (centres undefined) | -9.62 | 
23 | Cc1ccc(NC(=O)COC(=O)CN2CCSC2=O)cc1F | 23.3 | 
24 | COc1ccc(C(=O)NC2CC(C)(C)NC(C)(C)C2)cc1OC | -11.1 | 
25 | CN(C1CCS(=O)(=O)C1)S(=O)(=O)c1ccc2ccccc2c1 (centres undefined) | -7.48 | 

Row | SMILES | activity change, negative = cytotoxicity [%] | Potency
26 | O=c1[nH]c(N2CCN(Cc3ccc4c(c3)OCO4)CC2)nc2c1CCCC2 | 0.611 | 
27 | C[C@H](CO)N1C[C@H](C)[C@H](CN(C)C(=O)c2ccncc2)OCc2ccccc2-c2c(n(C)c3ccccc23)C1=O | 0.888 | 
28 | COc1ccc(Cn2cc(C(=O)c3ccc(C)cc3)c(=O)c3cc(OC)c(OC)cc32)cc1 | 19.4 | 
29 | CC[C@@H]1CC2=C(C(=O)OC(C)(C)O2)[C@@H](CC)O1 | 2.71 | 
30 | OC[C@@H]1CN(Cc2ccc(F)cc2)C[C@H](n2cnc3c(NC4CCCC4)ncnc32)O1 | 0.456 | 
31 | Cn1c(=O)c2c(nc(NCCc3ccccc3)n2Cc2ccccc2)n(C)c1=O |  | 6.51 µM (active)
32 | Cn1nc(C(F)(F)F)c(C(=O)Nc2cccc(C(F)(F)F)c2)c1SCc1ccc(Cl)cc1 |  | 18.4 µM (active)
33 | CN(C)CCNC(=O)Nc1cccc(Cl)c1Cl | -2.58 | 
34 | COc1ccc(NS(=O)(=O)c2cc(NC(=O)c3ccc(S(=O)(=O)N(C)C)cc3)ccc2N2CCOCC2)cc1 |  | inactive
35 | CCOc1ncccc1C(=O)OCC(=O)N1c2ccccc2CC1C (centres undefined) | 2.4 | 
36 | CC1(C)CC(=O)C=C(c2ccc(COC(=O)c3cc(F)cc(F)c3)cc2)C1=O | -6.38 | 
37 | COc1ccc(N2CCN(C(=O)C3CCN(C(=O)c4ccccc4Cl)CC3)CC2)cc1 | -0.446 | 
38 | CCCn1nc(C(=O)OCc2nc(N)nc(Nc3ccccc3C)n2)c2ccccc2c1=O |  | 20.6 µM (active)
39 | OCCNc1nc(Nc2ccc(Cl)c(Cl)c2)nc2ccccc12 |  | 9.2 µM (active)
40 | CCCCCCN1CCN(C2CN(Cc3cn(Cc4ccc(F)cc4)nn3)S(=O)(=O)C2)CC1 (centres undefined) | 14.9 | 
41 | CCCC(=O)Nc1cc(OCC)c(NC(=O)NC2CCCCC2)cc1OCC | -2.62 | 
42 | O=C(CN1CCN(S(=O)(=O)c2ccc(Cl)s2)CC1)N1CCCCC1 | 0 | 
43 | COc1ccccc1N1CCN(C2C(=O)c3ccccc3N2C(C)=O)CC1 (centres undefined) | 1.8 | 
44 | Cc1nnc(NC(=O)Nc2ccc(Cl)c(Cl)c2)s1 |  | 18.4 µM (active)
45 | COc1ccnc2c1c(=O)n(Cc1cccc(F)c1)c(=O)n2C | -0.196 | 
46 | Cc1ccc(C(C)C)cc1OCC(=O)Nc1ccccc1N1CCCC1 | -18.6 | 
47 | CC1(Oc2ccc(Cl)cc2)CCN(Cc2csc3ccccc23)C1 (centres undefined) | 6.11 | 
48 | CCOC(=O)[C@]12CCC=C1N(Cc1ccco1)C(=O)[C@H](CC(=O)NCc1cccc(C(F)(F)F)c1)C2 | -5.43 | 
49 | Cc1ccc(CC2CC(=O)N(c3cc(C)ccc3C)C2=O)cc1 (centres undefined) | -2.95 | 
50 | CC(=O)c1nn(-c2ccccc2)c(=Nc2ccccc2)cc1C | 0.939 | 

Row | SMILES | activity change, negative = cytotoxicity [%] | Potency
51 | COC(=O)[C@H]1C[C@H](OC(=O)NCc2ccccc2)[C@@]2(O)CN(S(=O)(=O)c3ccc(C)cc3)CC2[C@H]1C(=O)OC (some centres undefined) | 6.07 | 
52 | Cc1nc(C(F)(F)F)ccc1C(=O)N1CCC1(C)C(=O)NS(=O)(=O)c1ccccc1Cl (centres undefined) | 0.0203 | 
53 | Cc1cc(O)ccc1-c1cnc2ccccc2n1 |  | 14.6 µM (active)
54 | O=C(c1cccc(S(=O)(=O)Nc2ccccc2Cl)c1)N1CCN(C(=O)c2ccco2)CC1 | 0 | 
55 | COc1cccc(C(=O)Nc2nnc(S(=O)(=O)N(C)c3ccccc3)s2)c1 | 17.8 | 
56 | CCN1C(=O)c2ccccc2S(=O)c2ccc(C(=O)NCc3ccc(F)cc3)cc21 (centres undefined) | -21.4 | 
57 | O=C(NCCc1ccccc1)C1CCN(S(=O)(=O)c2ccc(Br)s2)CC1 |  | 2.06 µM (active)
58 | Nc1ncnc2c1ncn2[C@@H]1O[C@H](C(=O)NS(=O)(=O)c2c(Cl)nc3sccn23)[C@@H](O)[C@H]1O | 1.29 | 
59 | c1cc(-c2ccc3[nH]ccc3c2)n2ccnc2c1 | 0 | 
60 | CCCCNC(=O)C[C@@H]1C[C@@]2(C(=O)OCC)CCC=C2N(Cc2ccco2)C1=O | 18.7 | 
61 | Cc1c(C(=O)N(C)C)sc2c1c(=O)n(-c1ccc(F)cc1)c(=O)n2CC(=O)N(C)c1ccccc1 | 7.18 | 
62 | Nc1[nH]c(C(=O)c2ccccc2)c(-c2ccncc2)c1C(=O)NCc1cccc2ccccc12 | -26.5 | 
63 | COc1cccc(Cn2c(SCc3ccc(C(=O)N4CCCCC4)cc3)nc3ccncc32)c1 | 13.1 | 
64 | Cc1cccc(C(=O)Nc2ccc(-c3nc4ccccc4s3)c(C)c2)c1 | 17.3 | 
65 | COc1cc2ccccc2cc1C(=O)Nc1ccc(S(=O)(=O)Nc2cc(C)on2)cc1 | -2.9 | 
66 | COC(C(=O)Nc1ccc(C(C)=O)cc1)c1ccccc1 (centres undefined) | -10.6 | 
67 | COc1cc(OC)c(OC)cc1/C=C1\C=Cc2ccccc21 | -1.45 | 
68 | O=C(NNS(=O)(=O)c1ccc(F)cc1)c1ccc([N+](=O)[O-])cc1Cl | -24.7 | 
69 | O=c1cc(CSc2ncn[nH]2)[nH]c2ccc(F)cc12 | 3.56 | 
70 | CCOC(=O)c1c(NC(=O)CSc2cn(CC)c3ccccc23)sc2c1CCC2 | 19.3 | 
71 | OC(Cc1ccc2ccccc2n1)c1ccc(Cl)c(Cl)c1 (centres undefined) | 1.97 | 
72 | O=C(Nc1nnc(C2CC2)s1)c1cc(Cl)sc1Cl | 13.8 | 
73 | COC(=O)C[C@H]1C[C@@H]2c3cc(N(C)C)ccc3O[C@@H]2[C@H](CO)O1 | 12 | 
74 | O=C(Cc1ccccc1)N/N=C/c1ccc(Cl)cc1Cl |  | 23.1 µM (active)
75 | Fc1ccccc1COc1cccc2cccnc12 | -13.5 | 

Row | SMILES | activity change, negative = cytotoxicity [%] | Potency
76 | O=C(c1c(F)cccc1F)N1CCN(S(=O)(=O)c2ccc3c(c2)OCCO3)CC1 | 0 | 
77 | Cc1c(CCO)sc[n+]1CC(=O)c1ccc2ccccc2c1 | 9.94 | 
78 | Cc1ccc(C(C)C)cc1OCCN1CCCC1 | 2.61 | 
79 | CCOC(=O)[C@]12CCCC=C1N(Cc1cccc3ccccc13)C(=O)[C@H](CC(=O)NCC13CC4CC(CC(C4)C1)C3)C2 | -24.8 | 
80 | CCc1ccccc1NC(=O)c1ccc2nc(CCc3ccccc3)oc2c1 | 11 | 
81 | COCCn1c(C)cc(C2=NNC(=Nc3ccc(F)cc3)SC2)c1C |  | 10.3 µM (active)
82 | COC(=O)c1c(NC(=O)C2CC(C)=C(C)CC2C(=O)O)sc2c1CCCCC2 (centres undefined) | 7 | 
83 | CC1(C(=O)NS(=O)(=O)c2ccc(C#N)cc2)CCN1C(=O)CC1CCCC1 (centres undefined) | 1.86 | 
84 | O=C(CSc1nc2ccccc2c(=O)n1Cc1ccc(F)cc1)NCC1CCCO1 (centres undefined) | -5.78 | 
85 | CC1=C(C(=O)N2CCOCC2)CC(CC(=O)NCc2cccs2)C(=O)N1CCCN1CCCC1=O (centres undefined) | -2.21 | 
86 | CCCCc1nc2ccccc2c(NC(=O)CN2CCN(C)CC2)c1CCC |  | 8.2 µM (active)
87 | Cn1ncc(Br)c1C(=O)NCc1cccs1 | -7.92 | 
88 | O=C(NC1CCCCCC1)C1CCN(C(=O)c2ccc(Cl)cc2)CC1 |  | 14.6 µM (active)
89 | NC(=O)C1CCN(C(=O)c2cccc(NC(=O)c3nsc4ccccc34)c2)CC1 | 0 | 
90 | Cc1cc2c(=O)n(C)c(SCC(=O)c3cc4ccccc4o3)nc2s1 | 0 | 
91 | N#Cc1ccc[n+](CC(=O)c2ccc(O)c(O)c2)c1 | 10.8 | 
92 | CCOC(=O)N(C)c1c(CC)nc2c(OCc3ccccc3C(=O)OC)cccn12 | -2.06 | 
93 | CCCCNC(=O)c1nc(C2CCN(S(=O)(=O)c3ccc(F)c(F)c3)CC2)oc1-c1cccc(C(F)(F)F)c1 | -6.49 | 
94 | O=C(NC1CCCC1)c1cc(-c2ccccc2)on1 |  | 16.4 µM (active)
95 | O=C(CCCN1C(=O)c2cccc3cccc(c23)C1=O)N1CCN(Cc2ccc3c(c2)OCO3)CC1 | 4.42 | 
96 | CC(C)Oc1cc(F)ccc1-c1cc(C(=O)Nc2cccc(Cl)c2)[nH]n1 | 0 | 
97 | COC(C(=O)NCc1ccccc1C)c1ccccc1 (centres undefined) | -24.3 | 
98 | CCc1ccc(-c2cc(C(=O)NCc3ccco3)c3ccccc3n2)s1 | 1.92 | 
99 | Cc1ccc(OCC(=O)Nc2ccccc2C(=O)NC2CC2)cc1C | -24.5 | 
